We go through two compounds from ChEMBL document CHEMBL3988442, “University of Dundee, Small-Polar-MMV Screening Library” (2021).

SMILES strings stand for the structures. Values joined by “and” are separate entries in the source; they are usually repeats but may differ in a detail not shown here. Equal entries are not always repeated. For part of these data: Entries with a potency or affinity are not part of this list.

Common to all, as to parameters: scale not given: direction of the effect not stated beside the values
The target of experiment [1] is Protein translocase subunit SecA (Escherichia coli (strain K12)) (UniProt P10408). Nature of the experiment: Assay to Identify E. coli SecA ATPase Inhibitors. As to conditions: 30 µM. It counts as functional.
Protein translocase subunit SecA (Escherichia coli (strain K12)), sequence (P10408 whole entry): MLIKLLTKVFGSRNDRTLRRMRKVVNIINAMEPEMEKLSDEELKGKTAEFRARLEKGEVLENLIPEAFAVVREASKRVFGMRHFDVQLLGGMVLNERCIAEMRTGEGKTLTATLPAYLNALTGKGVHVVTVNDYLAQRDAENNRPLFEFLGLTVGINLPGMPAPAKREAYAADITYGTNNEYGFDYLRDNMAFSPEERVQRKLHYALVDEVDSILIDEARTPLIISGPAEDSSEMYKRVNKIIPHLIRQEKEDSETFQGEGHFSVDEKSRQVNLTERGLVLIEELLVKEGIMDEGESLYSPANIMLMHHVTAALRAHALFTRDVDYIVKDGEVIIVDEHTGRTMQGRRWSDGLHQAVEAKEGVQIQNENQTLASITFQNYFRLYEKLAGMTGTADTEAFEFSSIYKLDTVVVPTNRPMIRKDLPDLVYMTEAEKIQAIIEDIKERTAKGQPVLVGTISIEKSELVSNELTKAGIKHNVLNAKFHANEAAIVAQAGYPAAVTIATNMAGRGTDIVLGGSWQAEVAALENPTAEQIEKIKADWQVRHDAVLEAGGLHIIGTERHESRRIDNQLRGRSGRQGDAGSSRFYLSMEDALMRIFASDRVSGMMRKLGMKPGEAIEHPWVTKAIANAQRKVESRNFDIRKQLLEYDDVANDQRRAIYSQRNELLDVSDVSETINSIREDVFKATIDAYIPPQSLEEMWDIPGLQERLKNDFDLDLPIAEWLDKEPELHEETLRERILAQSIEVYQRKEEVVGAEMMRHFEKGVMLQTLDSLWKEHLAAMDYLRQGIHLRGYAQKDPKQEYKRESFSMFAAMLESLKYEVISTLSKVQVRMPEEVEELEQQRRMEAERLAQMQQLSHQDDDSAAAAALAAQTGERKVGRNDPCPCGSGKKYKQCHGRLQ
In experiment [2] the target is T1, Ubiquitin-activating enzyme e1, putative (Leishmania donovani (strain BPK282A1)) (UniProt E9BSI1).
T1 sequence (whole entry): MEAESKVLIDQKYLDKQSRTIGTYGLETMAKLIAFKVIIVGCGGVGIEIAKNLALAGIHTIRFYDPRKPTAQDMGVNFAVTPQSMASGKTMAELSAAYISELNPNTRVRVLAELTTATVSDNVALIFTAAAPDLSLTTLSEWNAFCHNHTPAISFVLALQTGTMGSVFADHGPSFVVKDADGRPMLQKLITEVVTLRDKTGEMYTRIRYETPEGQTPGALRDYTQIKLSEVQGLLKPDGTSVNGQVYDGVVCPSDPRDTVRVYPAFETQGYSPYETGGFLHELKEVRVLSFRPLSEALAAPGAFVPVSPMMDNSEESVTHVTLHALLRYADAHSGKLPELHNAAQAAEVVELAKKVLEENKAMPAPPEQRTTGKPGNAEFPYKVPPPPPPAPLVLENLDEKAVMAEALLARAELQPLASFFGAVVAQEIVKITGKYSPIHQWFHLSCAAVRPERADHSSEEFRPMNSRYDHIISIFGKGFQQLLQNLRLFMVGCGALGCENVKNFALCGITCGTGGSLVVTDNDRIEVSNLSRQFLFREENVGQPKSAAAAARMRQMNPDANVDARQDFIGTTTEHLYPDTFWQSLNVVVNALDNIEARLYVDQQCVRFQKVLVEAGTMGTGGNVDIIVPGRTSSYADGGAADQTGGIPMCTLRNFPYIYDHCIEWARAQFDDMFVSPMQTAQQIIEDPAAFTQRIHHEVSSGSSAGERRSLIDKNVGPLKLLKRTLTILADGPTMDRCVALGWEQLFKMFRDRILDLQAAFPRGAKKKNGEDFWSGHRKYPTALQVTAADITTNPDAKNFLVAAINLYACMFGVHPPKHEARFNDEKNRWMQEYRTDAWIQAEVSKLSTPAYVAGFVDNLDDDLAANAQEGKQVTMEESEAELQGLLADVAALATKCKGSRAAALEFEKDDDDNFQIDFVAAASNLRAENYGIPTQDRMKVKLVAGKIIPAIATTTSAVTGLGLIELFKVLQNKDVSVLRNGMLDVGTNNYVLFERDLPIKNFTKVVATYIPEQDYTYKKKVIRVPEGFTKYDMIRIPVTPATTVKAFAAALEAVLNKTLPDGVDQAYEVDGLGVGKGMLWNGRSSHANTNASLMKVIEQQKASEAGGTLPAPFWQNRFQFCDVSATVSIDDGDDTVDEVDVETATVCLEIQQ
Nature of the experiment: Leishmania donovani Ubiquitin Activating Enzyme (LdE1). As to conditions: 30 µM. It counts as functional.

For experiment [3], the target named is T2, Aspartate--tRNA(Asp/Asn) ligase (Mycobacterium tuberculosis (strain ATCC 25618 / H37Rv)) (UniProt P9WFW3). Also: in the data most compounds retested in dose-response had high values.
T2 sequence (whole entry): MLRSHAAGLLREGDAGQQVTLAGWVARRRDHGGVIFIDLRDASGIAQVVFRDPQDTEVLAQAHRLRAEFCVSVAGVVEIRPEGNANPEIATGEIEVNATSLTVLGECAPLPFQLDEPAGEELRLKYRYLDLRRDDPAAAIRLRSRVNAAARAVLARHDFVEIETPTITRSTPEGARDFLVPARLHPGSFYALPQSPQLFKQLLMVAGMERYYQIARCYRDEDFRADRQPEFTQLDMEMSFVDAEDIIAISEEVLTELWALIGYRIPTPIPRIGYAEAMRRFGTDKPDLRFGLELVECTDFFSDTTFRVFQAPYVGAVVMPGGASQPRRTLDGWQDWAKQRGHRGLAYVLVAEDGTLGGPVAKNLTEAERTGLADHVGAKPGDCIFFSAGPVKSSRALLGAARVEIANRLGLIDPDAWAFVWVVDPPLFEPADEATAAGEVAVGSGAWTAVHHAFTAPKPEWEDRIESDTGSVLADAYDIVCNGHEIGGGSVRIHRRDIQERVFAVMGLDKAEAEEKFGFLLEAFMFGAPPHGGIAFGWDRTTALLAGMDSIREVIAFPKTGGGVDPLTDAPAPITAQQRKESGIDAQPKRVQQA
Put plainly: Assay for Asp RNA synthetase-1 from Mycobacterium tuberculosis. It counts as functional. The settings on record: 30 µM.

Experiment [4] has as its target AMP-activated protein kinase, AMPK (Homo sapiens) (UniProt P54646+O43741+P54619+Q9UGJ0+Q9Y478+Q13131+Q9UGI9). Nature of the experiment: AMP-dependent Kinase enzyme assay. An in vitro enzyme assay that detects ADP turnover that is directly proportional to AMPK activity. This uses naive AMPK that is activated during the assay with MK-8722. It counts as functional. As to conditions: 30 µM.

The target in experiment [5] is Sialic acid-binding Ig-like lectin 9 (Homo sapiens) (UniProt Q9Y336). Nature of the experiment: Hs-Siglec9 ALPHAscreen SOP 20170721. As to conditions: 10 µM. (In general: Bead proximity is the source of the signal in Alpha formats.)
Sialic acid-binding Ig-like lectin 9 (Homo sapiens), sequence (Q9Y336 whole entry): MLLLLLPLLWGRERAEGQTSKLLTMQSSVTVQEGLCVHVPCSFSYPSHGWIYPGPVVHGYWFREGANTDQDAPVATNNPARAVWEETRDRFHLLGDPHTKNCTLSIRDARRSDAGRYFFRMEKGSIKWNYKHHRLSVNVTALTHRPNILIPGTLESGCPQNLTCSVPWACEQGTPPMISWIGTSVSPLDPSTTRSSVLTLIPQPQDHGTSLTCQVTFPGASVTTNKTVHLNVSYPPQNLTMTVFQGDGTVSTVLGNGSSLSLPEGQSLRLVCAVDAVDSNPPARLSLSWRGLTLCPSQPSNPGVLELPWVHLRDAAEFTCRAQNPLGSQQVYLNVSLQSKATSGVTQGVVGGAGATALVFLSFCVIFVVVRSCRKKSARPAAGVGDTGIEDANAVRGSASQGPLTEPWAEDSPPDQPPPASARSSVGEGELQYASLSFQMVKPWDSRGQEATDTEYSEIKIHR
The subject of experiment [6] is Trypanosoma cruzi. Put plainly: Trypanosoma cruzi phosphomannomutase and mannose-1-phosphate guanylyltransferase assay. Type of experiment: functional. As to conditions: 10 µM.
The target of experiment [7] is T3, Arginase-2, mitochondrial (Homo sapiens) (UniProt P78540).
T3 sequence (whole entry): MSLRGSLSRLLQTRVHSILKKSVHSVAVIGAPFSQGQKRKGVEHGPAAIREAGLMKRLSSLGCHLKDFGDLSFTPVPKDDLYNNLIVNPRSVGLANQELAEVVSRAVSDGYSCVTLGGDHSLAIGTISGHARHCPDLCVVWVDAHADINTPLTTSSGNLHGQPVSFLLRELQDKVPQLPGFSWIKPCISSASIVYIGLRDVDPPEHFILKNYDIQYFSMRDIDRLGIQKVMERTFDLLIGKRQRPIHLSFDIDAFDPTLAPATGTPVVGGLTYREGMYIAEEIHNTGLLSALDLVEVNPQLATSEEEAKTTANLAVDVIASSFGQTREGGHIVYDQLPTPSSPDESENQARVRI
Put plainly: in vitro enzyme assay to detect the production of urea directly proportional to the activity of Arginase II. Also: in the data most compounds retested in dose-response had high values. Type of experiment: functional. As to conditions: 33.3 µM.

The target of experiment [8] is T4, Proteasome subunit beta (Trypanosoma cruzi) (UniProt O96673).
T4 sequence (whole entry): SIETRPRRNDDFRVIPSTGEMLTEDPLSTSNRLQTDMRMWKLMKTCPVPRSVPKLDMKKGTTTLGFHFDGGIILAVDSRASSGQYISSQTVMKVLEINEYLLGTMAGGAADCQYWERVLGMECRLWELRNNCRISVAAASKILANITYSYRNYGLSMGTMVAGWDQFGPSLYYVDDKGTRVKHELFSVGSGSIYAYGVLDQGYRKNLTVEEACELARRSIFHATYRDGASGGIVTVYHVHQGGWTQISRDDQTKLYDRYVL
Nature of the experiment: Trypanosoma cruzi proteasome chymotrypsin-like activity (TcProtChymo) assay. Also: in the data most compounds retested in dose-response had high values. Type of experiment: functional. The settings on record: 9.37 µM.

In experiment [9] the test system is N/A. Put plainly: Trypanosoma cruzi proteasome luciferase counter-screen. It counts as functional. As to conditions: 9.37 µM.
The species named for experiment [10] is Homo sapiens. Put plainly: To identify inhibition of the IFN signalling (Jak-Stat) pathway via expression of an eGFP reporter gene under the control of an IFN-stimulated response element (ISRE) containing MxA promoter. Type of experiment: functional. As to conditions: 30 µM.
Experiment [11] has as its target Shiga toxin 2 (Escherichia coli O157:H7) (UniProt P09385+P09386). Put plainly: E. coli 0.157:H7 Shiga Toxin SOP - stx2 screening assay. It counts as functional. The settings on record: 30 µM.
The target in experiment [12] is T5, Tyrosyl-tRNA synthetase, putative (Trypanosoma cruzi (strain CL Brener)) (UniProt Q4DSP6).
T5 sequence (whole entry): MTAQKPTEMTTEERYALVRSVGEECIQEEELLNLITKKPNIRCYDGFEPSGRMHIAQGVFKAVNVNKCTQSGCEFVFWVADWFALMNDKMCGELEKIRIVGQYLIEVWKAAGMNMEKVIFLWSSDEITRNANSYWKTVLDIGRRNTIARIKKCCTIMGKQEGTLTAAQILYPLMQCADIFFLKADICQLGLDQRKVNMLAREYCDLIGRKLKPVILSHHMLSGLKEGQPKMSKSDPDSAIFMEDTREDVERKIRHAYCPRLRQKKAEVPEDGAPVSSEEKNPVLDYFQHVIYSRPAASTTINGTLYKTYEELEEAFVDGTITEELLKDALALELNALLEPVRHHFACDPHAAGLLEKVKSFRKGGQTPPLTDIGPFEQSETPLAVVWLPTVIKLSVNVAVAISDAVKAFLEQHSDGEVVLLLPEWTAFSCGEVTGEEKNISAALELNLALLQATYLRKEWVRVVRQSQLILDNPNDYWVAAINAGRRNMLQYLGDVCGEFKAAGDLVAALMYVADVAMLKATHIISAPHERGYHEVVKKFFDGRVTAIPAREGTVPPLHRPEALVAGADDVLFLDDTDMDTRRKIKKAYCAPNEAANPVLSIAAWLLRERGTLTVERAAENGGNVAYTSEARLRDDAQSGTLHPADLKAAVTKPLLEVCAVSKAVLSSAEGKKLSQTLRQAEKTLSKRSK
Put plainly: Trypanosoma cruzi tyrosyl tRNA synthetase (TcYRS) _High Tyrosine SOP. Also: in the data most compounds retested in dose-response had high values. It counts as functional. The settings on record: 30 µM.

Experiment [13] concerns the target T5, Tyrosyl-tRNA synthetase, putative (Trypanosoma cruzi (strain CL Brener)). Put plainly: Trypanosoma cruzi tyrosyl tRNA synthetase (TcYRS) SOP. It counts as functional. The settings on record: 30 µM.
Experiment [14] addresses Chromo domain-containing protein 1 (Saccharomyces cerevisiae (strain ATCC 204508 / S288c) (Baker's yeast)) (UniProt P32657). Put plainly: ScCHD-1 Enzyme Inhibition Assay. Also: in the data most compounds retested in dose-response had high values. Type of experiment: functional. As to conditions: 30 µM.

Chromo domain-containing protein 1 (Saccharomyces cerevisiae (strain ATCC 204508 / S288c) (Baker's yeast)), sequence (P32657 whole entry, the tested form may be a part): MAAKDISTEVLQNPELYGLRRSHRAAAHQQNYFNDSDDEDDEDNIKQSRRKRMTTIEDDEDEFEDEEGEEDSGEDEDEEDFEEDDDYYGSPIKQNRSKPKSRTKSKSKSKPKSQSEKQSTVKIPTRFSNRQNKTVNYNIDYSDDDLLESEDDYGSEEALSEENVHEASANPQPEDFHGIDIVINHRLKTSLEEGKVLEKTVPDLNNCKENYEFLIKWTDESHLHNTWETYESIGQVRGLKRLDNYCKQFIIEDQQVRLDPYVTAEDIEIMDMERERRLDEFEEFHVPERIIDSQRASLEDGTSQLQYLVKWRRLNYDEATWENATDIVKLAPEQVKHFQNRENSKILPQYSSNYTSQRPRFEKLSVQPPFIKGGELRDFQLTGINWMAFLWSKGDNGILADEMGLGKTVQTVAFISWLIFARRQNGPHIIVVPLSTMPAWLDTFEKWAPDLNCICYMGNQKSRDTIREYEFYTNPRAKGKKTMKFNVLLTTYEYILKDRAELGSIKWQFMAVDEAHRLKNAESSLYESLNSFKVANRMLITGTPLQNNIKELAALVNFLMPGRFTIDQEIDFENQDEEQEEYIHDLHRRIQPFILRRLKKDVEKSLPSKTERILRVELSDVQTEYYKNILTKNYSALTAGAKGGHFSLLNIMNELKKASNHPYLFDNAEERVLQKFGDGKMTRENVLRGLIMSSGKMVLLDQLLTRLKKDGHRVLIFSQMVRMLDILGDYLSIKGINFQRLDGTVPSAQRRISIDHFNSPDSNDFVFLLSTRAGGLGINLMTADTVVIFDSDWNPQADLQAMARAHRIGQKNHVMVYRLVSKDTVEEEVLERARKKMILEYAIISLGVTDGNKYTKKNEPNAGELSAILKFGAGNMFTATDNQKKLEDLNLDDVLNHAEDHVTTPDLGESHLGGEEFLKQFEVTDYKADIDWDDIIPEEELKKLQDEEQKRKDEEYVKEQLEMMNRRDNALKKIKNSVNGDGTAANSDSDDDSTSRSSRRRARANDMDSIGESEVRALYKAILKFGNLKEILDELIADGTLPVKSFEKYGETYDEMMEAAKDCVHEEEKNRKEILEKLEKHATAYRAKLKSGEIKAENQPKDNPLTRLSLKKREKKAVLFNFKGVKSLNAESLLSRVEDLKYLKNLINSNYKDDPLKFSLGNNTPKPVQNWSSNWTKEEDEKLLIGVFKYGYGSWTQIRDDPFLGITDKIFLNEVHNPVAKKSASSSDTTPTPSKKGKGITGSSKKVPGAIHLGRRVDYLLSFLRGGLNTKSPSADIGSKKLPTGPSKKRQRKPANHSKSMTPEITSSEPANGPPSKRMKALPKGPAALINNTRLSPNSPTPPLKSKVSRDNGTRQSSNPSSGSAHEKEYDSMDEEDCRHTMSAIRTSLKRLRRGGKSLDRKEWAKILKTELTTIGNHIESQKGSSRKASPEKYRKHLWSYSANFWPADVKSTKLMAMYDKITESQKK

Consider `CO[C@@H]1CN(Cc2scnc2C)[C@@H]2CCCO[C@@H]21`, for which the Percent Effect in [1] was -5.71%; in [2] it was 2.7%; in experiment [3], -1.4%; in experiment [4] it was -6.24%; in experiment [5] it was 4.17%; in [6], 2.25%. Moreover, the Percent Effect in experiment [7] was 3.72%; in [8], 82% and 78.2% and 80%; in experiment [9] it was 19.6% and 16.4%; in experiment [10], -7.25%; in experiment [11], 8.62%; in experiment [12], 6.45%. The results for the Percent Effect in experiment [13] and in [14] were 8.64% and -1.19%, respectively.

For the compound `CO[C@H]1CCN(Cc2ccccn2)[C@@H]2CN(Cc3ccco3)C[C@H]12`, the Percent Effect is -4.75% in experiment [1]; 9.33% in [2]; -1.34% in experiment [3]; 0.435% in [4]; 4.87% in experiment [5]; -3.34% in experiment [6]. For the same compound, the Percent Effect in experiment [7] is 2.64%; in [8], 17.7%; in experiment [10], -12.9%; in experiment [11], -18.4%; in experiment [12] it was 9.52%; in experiment [13], 15.4%. In experiment [14], the Percent Effect was -1.8%.
